From PubChem BioAssay (Tox21) come the findings set out here.

Records with an inconclusive call do not appear. Activity calls are given as the source filed them. The call rests on the fitted dose curve; in most records, active means well fitted curve in the direction sought with a large enough effect in the repeat runs; inconclusive means weak or mixed curves; inactive means no such curve, though single readings can be large; an effect the other way counts as inactive or inconclusive.

Experiment [1] in a line: qHTS assay to identify small molecule agonists of the RXR signaling pathway - cell viability counter screen (AID 1159529). Further: nearly all actives have a fitted effect of over 50% in size. Further: potency means the concentration at half of the fitted maximal effect. The note with it: RXR-alpha-bla HEK293T viability, CellTiter-Glo, 16 h; series mostly up to 76.8 µM. The essentials:
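Compounds dissolved in DMSO were pinned onto HEK 293T cells carrying a beta-lactamase reporter under RXR-alpha control and incubated 16 hr. Cytotoxicity was then quantified by CellTiter-Glo luminescence.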
Background: Quantitative high-throughput screening tests each substance at several concentrations.

Experiment [2] is described as follows: qHTS assay to identify small molecule antagonists of the retinoid acid receptor (RAR) signaling pathway - cell viability counter screen (AID 1159551). Further: nearly all actives have a fitted effect of over 35% in size. The following applies: C3RL4 cells viability, ATP luminescence (CellTiter-Glo), 6 h; series mostly up to 92.4 µM. Put shortly: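 Following overnight attachment, C3RL4 reporter cells received DMSO-dissolved compounds and then retinol (1 uM final). Six hours later at 37 C, ATP content was measured by CellTiter-Glo luminescence.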

Experiment [3] in a line: qHTS assay to identify small molecule antagonists of the retinoic acid receptor (RAR) signaling pathway (AID 1159552; further: nearly all actives have a fitted effect of over 50% in size). The note with it: C3RL4 RARE luciferase reporter, retinol-stimulated, 6 h; series mostly up to 92.4 µM. Put shortly: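 Test chemicals and DMSO controls were pin-transferred onto C3RL4 cells a day after seeding; retinol (1 uM final) followed at once. Luminescent reporter output was quantified after 6 hr of co-incubation and 30 min with detection reagent.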

The nature of experiment [4]: qHTS assay to identify small molecule agonists of the retinoic acid receptor (RAR) signaling pathway (AID 1159553). The following applies: C3RL4 RARE luciferase reporter, agonist, 6 h; series mostly up to 73.3 µM. Put shortly: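 Cell line C3RL4, RARE luciferase reporter. Treatment: compounds in DMSO, 6 hr, 37 C, 5% CO2, after overnight plating. Detection: luminescence, 30 min RT after reagent.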

Regarding `O=C(OCCc1ccccc1)c1ccccc1`, the Potency entry in experiment [1] and in experiment [2] was “inactive” in each case.

Regarding `O=C(Cl)c1cc(C(=O)Cl)cc(C(=O)Cl)c1`, in experiment [1], the Potency entry was “inactive”.

In the case of `O=[N+]([O-])c1ccc(NCCO)c(OCCO)c1`, the Potency entry in experiment [1] and in experiment [2] was “inactive” each time.

Consider `Cc1cccc(C)c1NC(=O)CN(CC(=O)O)CC(=O)O`, for which the Potency result in experiment [1] was “inactive”.

On to `CN1Cc2cc(C(=O)N3CCC(C4CCNCC4)CC3)ccc2NC(CC(=O)O)C1=O` (stereo not given), for which, in experiment [1], the Potency result was “inactive”.

As for `CC[N+]1(CC)CCC(=C(c2ccccc2)c2ccccc2)C1C` (stereo not given), the Potency result in experiment [1] was “inactive”.

With `O=C(CS)Nc1ccccc1`, the Potency entry in experiment [1] and in experiment [2] was “inactive” each time.

For `CC(=O)OC[C@H]1O[C@@H](n2ncc(=O)[nH]c2=O)[C@H](OC(C)=O)[C@@H]1OC(C)=O`, the Potency entry in experiment [1] is “inactive”.

In the case of `CCN(CC)CCNC(=O)c1cc(Br)c(N)cc1OC`, the Potency entry in experiment [1] was “inactive”.

Turning to `Cn1c(=O)cc(Oc2ccc(F)cc2F)c2cnc(NCC(C)(C)O)nc21`, the Potency entry in experiment [1] and in experiment [2] was “inactive” throughout.

On to `CN(C)CCN(Cc1ccccc1)c1ccccn1`, for which, in experiment [1], the Potency entry was “inactive”.

For the compound `c1ccc(C(O[C@H]2CCCN(CCc3ccc4c(c3)OCO4)C2)c2ccccc2)cc1`, the Potency result in experiment [1] and in experiment [2] was “inactive” each time.

For the compound `CNCCCCOc1ccccc1Cc1ccccc1`, the Potency result in experiment [1] and in experiment [2] was “inactive” each time.

On to `CCO[C@H](Cc1ccc(OCCc2ccc(OS(C)(=O)=O)cc2)cc1)C(=O)O`, for which, in experiment [1], the Potency result was “inactive”.

`CCCCCCCN`: the Potency entry in experiment [1] and in experiment [2] was “inactive” in each case.

As for `Cc1ccc(C(=O)Oc2ccc(C(O)CNC(C)(C)C)cc2OC(=O)c2ccc(C)cc2)cc1` (stereo not given), the Potency in experiment [1] was 19 µM (active).

On to `CC(C)Cc1ccc(C(C)C(=O)OCc2ccccn2)cc1` (stereo not given), for which the Potency entry in experiment [1] and in experiment [2] was “inactive” in each case.

In the case of `CC(C)(COC(=O)c1ccccc1)COC(=O)c1ccccc1`, the Potency entry in experiment [1] and in experiment [2] was “inactive” in each case.

With `CN(Cc1ccc(C(C)(C)C)cc1)Cc1cccc2ccccc12`, the Potency in experiment [1] is 10.7 µM (active).

As for `CC1=CC=C(C(C)C)CC1`, the Potency result in experiment [1] was “inactive”.

For `CC(C)(CO)[N+](=O)[O-]`, the Potency result in experiment [1] was “inactive”.

In the case of `CCOC(=O)COC(=O)c1cc(Oc2ccc(C(F)(F)F)cc2Cl)ccc1[N+](=O)[O-]`, in experiment [1], the Potency result was “inactive”.

Consider `CC1OC(=O)C(C)OC1=O` (stereo not given), for which the Potency entry in experiment [1] and in experiment [2] was “inactive” in each case.

On to `CCCCC(CC)CN1C(=O)C2C3C=CC(C3)C2C1=O` (stereo not given), for which the Potency entry in experiment [1] was “inactive”.

Turning to `COC(=O)c1ccc(I)cc1S(=O)(=O)NC(=O)Nc1nc(C)nc(OC)n1`, in experiment [1], the Potency entry is “inactive”.

With `COc1ccc(C(=O)N2CCN(CC(=O)N3CCOCC3)CC2)cc1`, the Potency entry in experiment [1] and in experiment [2] was “inactive” throughout.

For the compound `CCOC(=O)c1cccnc1`, the Potency entry in experiment [1] and in experiment [2] was “inactive” in each case.

For `CNC(=O)CN(CCN(CCN(CC(=O)[O-])CC(=O)NC)CC(=O)[O-])CC(=O)[O-].O.[Gd+3]`, the Potency entry in experiment [1] and in experiment [2] was “inactive” throughout.

As for `O=C(O)c1ccco1`, the Potency entry in experiment [1] and in experiment [2] was “inactive” each time.

As to `Nc1cccc(S(=O)(=O)c2cccc(N)c2)c1`, the Potency result in experiment [1] and in experiment [2] was “inactive” each time.

For the compound `c1cc(CCCc2ccncc2)ccn1`, the Potency entry in experiment [1] and in experiment [2] was “inactive” throughout.

In the case of `CCN(CC)CCNc1ccc(CNC=O)c2sc3ccc(OC)cc3c(=O)c12`, the Potency in experiment [1] was 3.09 µM (active).

In the case of `Nc1ncn([C@H]2C[C@H](O)[C@@H](CO)O2)c(=O)n1`, the Potency result in experiment [1] and in experiment [2] was “inactive” throughout.

Turning to `N=c1ccn2c(n1)O[C@H]1[C@H](O)[C@@H](CO)O[C@H]12`, the Potency result in experiment [1] and in experiment [2] was “inactive” each time.

Consider `CCCCCCCCCCCC(=O)OC[C@@H](O)[C@H]1OC[C@H](OCCO)[C@H]1OCCO`, for which the Potency entry in experiment [1], in experiment [2] and in experiment [3] was “inactive” each time.

For `COc1ccc(C)cc1[N+](=O)[O-]`, the Potency entry in experiment [1], in experiment [2], in experiment [3] and in experiment [4] was “inactive” in each case.

With `O=C(O)c1ccccc1Cl`, the Potency result in experiment [1], in experiment [2], in experiment [3] and in experiment [4] was “inactive” each time.

Regarding `Nc1ccccc1S(=O)(=O)c1ccccc1`, the Potency entry in experiment [1], in experiment [2], in experiment [3] and in experiment [4] was “inactive” throughout.

With `CN(C)CCN(Cc1ccsc1)c1ccccn1`, the Potency result in experiment [1], in experiment [2], in experiment [3] and in experiment [4] was “inactive” in each case.

As for `CCCCC1=NC2(CCCC2)C(=O)N1Cc1ccc(-c2ccccc2-c2nn[nH]n2)cc1`, the Potency entry in experiment [1], in experiment [2], in experiment [3] and in experiment [4] was “inactive” in each case.

Consider `CCOCC(O)COc1ccc(NC(=O)CC[S+](C)C)cc1` (stereo not given), for which the Potency result in experiment [1], in experiment [2] and in experiment [3] was “inactive” in each case.

Take `CCCCC(CC)COC(=O)COc1ccc(Cl)cc1Cl` (stereo not given): the Potency entry in experiment [1], in experiment [2] and in experiment [3] was “inactive” each time.

With `O=C(O)c1ccc(S(=O)(=O)O)cc1C(=O)O`, the Potency result in experiment [1], in experiment [2], in experiment [3] and in experiment [4] was “inactive” throughout.

As for `C=C1[C@H]2CC[C@@H]3[C@H]2C(C)(C)CCC[C@]13C`, the Potency entry in experiment [1], in experiment [2], in experiment [3] and in experiment [4] was “inactive” in each case.

Turning to `C[C@@H](c1ncncc1F)C(O)(Cn1cncn1)c1ccc(F)cc1F` (stereo not given in full), the Potency result in experiment [1], in experiment [2], in experiment [3] and in experiment [4] was “inactive” each time.

Regarding `CCOC(=O)Cc1cccc2ccccc12`, the Potency entry in experiment [1], in experiment [2], in experiment [3] and in experiment [4] was “inactive” each time.

Turning to `Cc1cc(N)c2cc(NC(=O)Nc3ccc4nc(C)cc(N)c4c3)ccc2n1`, the Potency result in experiment [1], in experiment [2] and in experiment [3] was “inactive” in each case.
